# IL-1B inflam inh: qHTS for Inhibitors of Inflammasome Signaling: IL-1-beta AlphaLISA Primary Screen | activity change, % at 57.5 µM | 4.7% of 360,000 active | AID 743279, 2014 | THP-1 LPS/ATP IL-1B secretion, AlphaLISA, 16 h; stronger effect = lower value; in the data active means activity change below about -50%; inconclusive means mostly about -30% to -49%; further: on the % scale 0 is the no-effect control and ±100 the full control effect
#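 Secreted IL-1B measured by AlphaLISA bead assay after 16 h compound exposure of THP-1 cells; compounds (final up to 57.5 uM) added 1 h before LPS (250 ng/mL) and ATP (1.25 mM) stimulation; lower signal means less secretion.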
# TDP1 cell noCPT: qHTS for Inhibitors of human tyrosyl-DNA phosphodiesterase 1 (TDP1): qHTS in cells in absence of CPT; DT40 Tdp1-/- hTDP1 cells, no CPT, ATP luminescence, 48 h; Potency, µM (top dose mostly 46.2 µM), for inactives: at the highest dose activity change, negative = growth inhibition, hits mostly inhibitors; 15% of 420,000 active; further: potency means the concentration at half of the fitted maximal effect; on the % scale 0 is the no-effect control and ±100 the full control effect; nearly all actives have a fitted effect of over 55% in size
#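 DT40 Tdp1-/-;hTDP1 cells, no CPT (DMSO vehicle only), 400 cells/well; compounds pin-transferred; ≥48 hr, 37 °C; CellTiter-Glo 30 min RT dark, luminescence read.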
# TGFb inhibitor: qHTS for Inhibitors of TGF-b. AID 588855, 2011. HepG2 CAGA-GFP TGF-b/SMAD3 reporter, GFP fluorescence, 18 h; TGF-beta stimulated, 500 pg/mL final. Potency, µM (series often up to 46.1 µM), inactives show top-dose activity, negative = inhibition, hits mostly inhibitors. 1.2% of 410,000 active; further: potency means the concentration at half of the fitted maximal effect; on the % scale 0 is the no-effect control and ±100 the full control effect; nearly all actives have a fitted effect of over 65% in size
#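 Inhibition of TGF-beta-driven CAGA-GFP reporter expression in HEPG2 cells is measured by cellular GFP fluorescence after 18 h stimulation with 500 pg/mL recombinant TGF-beta in 1% FBS medium at 37 degrees C.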
# S-ASM inh: Inhibitors of Secretory Acid Sphingomyelinase (S-ASM): qHTS; AID 504937, 2011; Potency, µM (highest dose often 57.5 µM), for inactives: top-dose activity change, negative = inhibition, actives largely listed as inhibitors; Sphingomyelin phosphodiesterase (Homo sapiens), P17405; placental ASM, HMU-PC fluorogenic substrate, 60 min; 0.006% of 340,000 active; further: potency means the concentration at half of the fitted maximal effect
# Target sequence (P17405 47-631 limits assumed): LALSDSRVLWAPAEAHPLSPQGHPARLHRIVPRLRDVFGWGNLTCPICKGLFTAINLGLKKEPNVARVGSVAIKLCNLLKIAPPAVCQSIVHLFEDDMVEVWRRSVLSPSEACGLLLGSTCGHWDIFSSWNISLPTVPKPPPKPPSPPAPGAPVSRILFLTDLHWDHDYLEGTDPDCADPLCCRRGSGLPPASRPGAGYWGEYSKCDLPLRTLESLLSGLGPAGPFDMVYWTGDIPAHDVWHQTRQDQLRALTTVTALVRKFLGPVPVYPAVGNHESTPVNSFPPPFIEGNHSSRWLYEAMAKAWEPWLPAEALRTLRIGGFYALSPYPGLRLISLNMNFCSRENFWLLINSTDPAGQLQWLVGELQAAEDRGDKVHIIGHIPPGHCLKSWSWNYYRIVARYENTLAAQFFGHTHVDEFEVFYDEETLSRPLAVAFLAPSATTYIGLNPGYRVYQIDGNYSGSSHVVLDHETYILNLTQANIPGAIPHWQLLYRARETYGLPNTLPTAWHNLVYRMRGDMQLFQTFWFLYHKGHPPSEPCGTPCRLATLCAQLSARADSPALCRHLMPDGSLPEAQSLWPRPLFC
#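 Steps: dispense placental human ASM, pin compound, wait 10 min at room temperature, add HMU-PC0 substrate at 9 uM final, incubate 60 min at 37 °C, add stop solution raising pH to 10, read fluorescence.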
# HepG2 viability: qHTS for Inhibitors of TGF-b: Cytotox Counterscreen; AID 588856, 2011; HepG2 CAGA-GFP viability, ATP luminescence, 18 h; 0.76% of 410,000 active; Potency, µM (doses to about 46.1 µM), for the others: top-dose activity change, negative = cytotoxicity, actives largely listed as cytotoxic; further: potency means the concentration at half of the fitted maximal effect
#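 HepG2 CAGA-GFP cells (1000/well, DMEM with 1% FBS) received compound, then TGF-beta at 500 pg/mL final, and were incubated 18 hours at 37 degrees C. Viability was read by CellTiter-Glo luminescence. Media-only wells were set as complete cell-killing and DMSO as no toxicity.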
# TDP1 cell CPT: qHTS for Inhibitors of human tyrosyl-DNA phosphodiesterase 1 (TDP1): qHTS in cells in presence of CPT | Potency, µM (titrated, usually from 46.2 µM), inactives show top-dose activity change, negative = growth inhibition, hits mostly inhibitors | chicken DT40 Tdp1-/-;hTDP1 cells + 20 nM CPT, ATP luminescence, 48 h | AID 686979, 2013 | 12% of 420,000 active; further: potency means the concentration at half of the fitted maximal effect; on the % scale 0 is the no-effect control and ±100 the full control effect; nearly all actives have a fitted effect of over 55% in size
#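 Cell growth measured by CellTiter-Glo luminescence after a minimum 48 h, 37 C compound exposure with 20 nM CPT in Tdp1-knockout DT40 cells stably expressing hTDP1, seeded 400/well; qHTS titration format.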
# Active calls of the source: *; u = inconclusive; x = no result shown; ! = a repeat was not active. This is a sample that favours compounds with a hit; in the whole collection about 19% have one here. Unless noted, the call rests on the fitted dose curve; in most records, active means well fitted curve in the direction sought with a large enough effect; inconclusive means small, poorly fitted or top-dose-only effect, or another doubt; inactive means no such curve, though single readings can be large; an effect the other way counts as inactive or inconclusive.
SMILES,IL-1B inflam inh,TDP1 cell noCPT,TGFb inhibitor,S-ASM inh,HepG2 viability,TDP1 cell CPT
CCOC(=O)Nc1cc2c(c(N)n1)N=C(c1ccccc1)CN2,4.6,0.0411µM*,u,26.9%,-6.6%,0.206µM*
Cc1ccc(NC(=O)/C=C/c2ccc([N+](=O)[O-])s2)cc1,-95.9*,3.66µM*,-30.4%,-2.8%,-12.6%,3.26µM*
COCCn1c(C)cc(/C=N/NC(=O)c2cccnc2)c1C,31.4,-10.4%,9.4%,4.5%,-3.2%,0.1%
O=C(CC1SC(N2CCCC2)=NC1=O)Nc1ccc(C(=O)NCc2ccc(F)cc2)cc1 (configuration not stated),-16.0,-11.3%,-7.3%,-2.8%,-3.8%,31.3%
COc1ccc(NC(=O)Cn2c(=O)n(Cc3nc(-c4ccccc4)no3)c(=O)c3cc4c(cc32)OCO4)c(OC)c1,x,-5.3%,-5.8%,x,7.3%,-20.3%
COc1cc(NC(=O)CCN2CCN(Cc3ccccc3)CC2)cc(OC)c1,-2.2,u,0.0%,-1.6%,2.5%,-40.4%
O=[N+]([O-])c1ccc(NC2CCN(Cc3ccccc3)CC2)c([N+](=O)[O-])c1,-2.7,20.6µM*,u,-14.5%,-36.4%,u
O=C(CSc1nc(=O)[nH]c2c1CCCC2)Nc1ccc(Cl)c(Cl)c1,x,u,-1.7%,x,-16.9%,u
CCn1cnc2cc(NCc3ccc(OC)cc3)ccc21,1.1,u,14.8%,0.5%,1.6%,-24.6%
C=CCc1cccc(/C=N/NC(=O)C(=O)Nc2ccc(C)cc2)c1O,31.5,5.17µM*,1.7%,3.4%,-19.6%,3.66µM*
O=C(NC1CCN(c2ncccn2)CC1)c1cccc(F)c1,-1.1,-19.5%,0.8%,2.7%,5.3%,-7.7%
CCn1ncc(Cl)c1C(=O)NC(=S)Nc1ccccc1Br,-85.2*,-21.6%,-0.2%,-9.1%,-13.5%,1.7%
CC1CCN(CC(=O)N2CCCc3c2c(=O)oc2ccc(OCc4ccccc4)cc32)CC1,-25.1,13µM*!,u,-2.8%,-2.0%,u
Cc1ccc(-n2ncc3c(NCc4ccccc4)ncnc32)cc1Cl,x,u,16.5%,x,4.6%,u
COc1ccc(CCN2CC(C(=O)NCc3ccon3)CCC2=O)cc1 (configuration not stated),17.8,-0.9%,-11.3%,x,-0.7%,-2.8%
Cc1ccc(Cl)cc1N1CCN(c2ncnc3onc(C)c23)CC1,x,5.8µM*,u,x,-17.2%,6.51µM*
CC(=O)c1cc(NC(=O)c2ccccc2)c(=O)oc1C,-102.0*,32.6µM*,u,-1.0%,-23.6%,u
O=C(COc1ccc(F)cc1)N1c2ccccc2CCc2ccccc21,-18.7,18.4µM*,u,0.0%,-19.3%,u
COc1ccc2[nH]c(=O)c(CN(C(=O)c3ccco3)C(C)C)cc2c1,-0.5,-10.8%,14.7%,15.1%,18.5%,-1.4%
COC(=O)[C@@]1(Cc2ccccc2)[C@H]2C(=O)N(C)C(=O)[C@H]2[C@H]2CN=C(SCc3ccc(C#N)cc3)N21,-9.9,u,-12.4%,0.8%,1.4%,u
Cc1cccc(C)c1NC(=O)Nc1nc(C(N)c2ccccc2Cl)cs1 (configuration not stated),-19.4,16.4µM*,-4.9%,x,-7.4%,u

# Screening results deposited in PubChem by National Center for Advancing Translational Sciences (NCATS).
